# Reference: PubChem BioAssay AID1159580 (chemical genetic matrix, 2015)
# Hit rate of the full screen: of about 5,500 compounds, about 2,000 (36%) were called active. About 18% were inconclusive and are not listed. The list shows a part of the results. Unmarked numbers belong to inactive results. No stated cut-off is given here; in the data, active means normalized growth mostly below about 0.91 (no sharp cut-off); inconclusive means no clear call, values can overlap the other calls; inactive means mostly above about 0.92.
# Experiment: chemical genetic growth profiling, strain panel (AID 1159580);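 further: tested at 20 µM; growth read once vehicle control cultures reached saturation at 30 °C; 1 = growth at the plate median or of vehicle wells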
# Details: S. cerevisiae deletion strains, growth OD
smiles,measurement,setting,value
O=c1cccc2ccc(O)c(O)c2c1O,normalized growth,"locus YAL021C, strain ccr4, stronger effect = lower value",0.443 (active)
same,normalized growth,"locus YAL026C, strain drs2, stronger effect = lower value",0.791 (active)
same,normalized growth,"locus YAL030W, strain snc1, stronger effect = lower value",0.948
same,normalized growth,"locus YBL061C, strain skt5, stronger effect = lower value",0.901 (active)
same,normalized growth,"locus YBR009C, strain hhf1, stronger effect = lower value",0.822 (active)
same,normalized growth,"locus YBR021W, strain FUR4, stronger effect = lower value",1.02
same,normalized growth,"locus YBR023C, strain chs3, stronger effect = lower value",0.887 (active)
same,normalized growth,"locus YBR171W, strain sec66, stronger effect = lower value",0.928
same,normalized growth,"locus YBR229C, strain ROT2, stronger effect = lower value",0.385 (active)
same,normalized growth,"locus YBR231C, strain swc5, stronger effect = lower value",0.853 (active)
same,normalized growth,"locus YCL011C, strain gbp2, stronger effect = lower value",0.913
same,normalized growth,"locus YCL016C, strain dcc1, stronger effect = lower value",0.938
same,normalized growth,"locus YCL029C, strain bik1, stronger effect = lower value",0.598 (active)
same,normalized growth,"locus YCL061C, strain MRC1, stronger effect = lower value",0.949
same,normalized growth,"locus YCL069W, strain vba3, stronger effect = lower value",0.945
same,normalized growth,"locus YCR088W, strain abp1, stronger effect = lower value",0.961
same,normalized growth,"locus YDL005C, strain med2, stronger effect = lower value",1
same,normalized growth,"locus YDL035C, strain GPR1, stronger effect = lower value",0.117 (active)
same,normalized growth,"locus YDL040C, strain nat1, stronger effect = lower value",1
same,normalized growth,"locus YDL074C, strain BRE1, stronger effect = lower value",0.241 (active)
same,normalized growth,"locus YDL101C, strain DUN1, stronger effect = lower value",0.145 (active)
same,normalized growth,"locus YDL134C, strain PPH21, stronger effect = lower value",0.112 (active)
same,normalized growth,"locus YDL185W, strain tfp1, stronger effect = lower value",0.955
same,normalized growth,"locus YDL192W, strain arf1, stronger effect = lower value",0.579 (active)
same,normalized growth,"locus YDR001C, strain nth1, stronger effect = lower value",0.975
same,normalized growth,"locus YDR069C, strain doa4, stronger effect = lower value",0.625 (active)
same,normalized growth,"locus YDR101C, strain arx1, stronger effect = lower value",0.734 (active)
same,normalized growth,"locus YDR137W, strain rgp1, stronger effect = lower value",0.161 (active)
same,normalized growth,"locus YDR159W, strain sac3, stronger effect = lower value",0.261 (active)
same,normalized growth,"locus YDR162C, strain NBP2, stronger effect = lower value",0.0859 (active)
same,normalized growth,"locus YDR195W, strain ref2",1.06
same,normalized growth,"locus YDR297W, strain sur2, stronger effect = lower value",0.92 (active)
same,normalized growth,"locus YDR318W, strain mcm21, stronger effect = lower value",0.709 (active)
same,normalized growth,"locus YDR334W, strain swr1, stronger effect = lower value",0.885 (active)
same,normalized growth,"locus YDR335W, strain msn5, stronger effect = lower value",0.748 (active)
same,normalized growth,"locus YDR388W, stronger effect = lower value",0.718 (active)
same,normalized growth,"locus YDR392W, strain spt3, stronger effect = lower value",0.715 (active)
same,normalized growth,"locus YDR502C, strain sam2, stronger effect = lower value",0.372 (active)
same,normalized growth,"locus YEL003W, strain gim4, stronger effect = lower value",0.823 (active)
same,normalized growth,"locus YEL037C, strain rad23, stronger effect = lower value",0.938
same,normalized growth,"locus YEL061C, strain CIN8 (second series), stronger effect = lower value",0.922
same,normalized growth,"locus YEL061C, strain CIN8, stronger effect = lower value",0.301 (active)
same,normalized growth,"locus YER015W, strain faa2, stronger effect = lower value",0.816 (active)
same,normalized growth,"locus YER016W, strain bim1, stronger effect = lower value",0.96
same,normalized growth,"locus YER110C, stronger effect = lower value",1.01
same,normalized growth,"locus YER111C, strain swi4, stronger effect = lower value",0.403 (active)
same,normalized growth,"locus YER155C, strain BEM2 (second series), stronger effect = lower value",0.73 (active)
same,normalized growth,"locus YER155C, strain BEM2, stronger effect = lower value",0.652 (active)
same,normalized growth,"locus YER167W, strain BCK2, stronger effect = lower value",0.45 (active)
same,normalized growth,"locus YFR010W, strain ubp6, stronger effect = lower value",0.795 (active)
same,normalized growth,"locus YGL078C, strain dbp3, stronger effect = lower value",1.03
same,normalized growth,"locus YGL086W, strain mad1, stronger effect = lower value",0.365 (active)
same,normalized growth,"locus YGL167C, strain pmr1, stronger effect = lower value",0.955
same,normalized growth,"locus YGL173C, strain kem1, stronger effect = lower value",0.791 (active)
same,normalized growth,"locus YGL227W, strain vid30, stronger effect = lower value",1.01
same,normalized growth,"locus YGL240W, strain doc1, stronger effect = lower value",0.995
same,normalized growth,"locus YGL248W, strain PDE1, stronger effect = lower value",0.185 (active)
same,normalized growth,"locus YGL253W, strain hxk2, stronger effect = lower value",0.875 (active)
same,normalized growth,"locus YGR135W, strain pre9, stronger effect = lower value",0.523 (active)
same,normalized growth,"locus YGR252W, strain gcn5, stronger effect = lower value",0.501 (active)
same,normalized growth,"locus YHR013C, strain ard1, stronger effect = lower value",0.962
same,normalized growth,"locus YHR027C, strain rpn1, stronger effect = lower value",0.841 (active)
same,normalized growth,"locus YHR079C, strain IRE1 (second series), stronger effect = lower value",0.702 (active)
same,normalized growth,"locus YHR094C, strain hxt1, stronger effect = lower value",0.914 (active)
same,normalized growth,"locus YHR129C, strain ARP1, stronger effect = lower value",0.294 (active)
same,normalized growth,"locus YHR142W, strain chs7, stronger effect = lower value",0.762 (active)
same,normalized growth,"locus YHR200W, strain rpn10, stronger effect = lower value",0.626 (active)
same,normalized growth,"locus YIL066C, strain RNR3, stronger effect = lower value",0.104 (active)
same,normalized growth,"locus YIL073C, strain SPO22, stronger effect = lower value",0.134 (active)
same,normalized growth,"locus YIL125W, strain kgd1, stronger effect = lower value",1.01
same,normalized growth,"locus YIR030C, strain dcg1, stronger effect = lower value",0.836 (active)
same,normalized growth,"locus YJL092W, strain hpr5, stronger effect = lower value",0.963
same,normalized growth,"locus YJL095W, strain BCK1 (second series), stronger effect = lower value",0.871 (active)
same,normalized growth,"locus YJL095W, strain BCK1, stronger effect = lower value",0.0994 (active)
same,normalized growth,"locus YJL115W, strain asf1, stronger effect = lower value",0.954
same,normalized growth,"locus YJL129C, strain trk1, stronger effect = lower value",0.562 (active)
same,normalized growth,"locus YJL134W, strain LCB3, stronger effect = lower value",0.477 (active)
same,normalized growth,"locus YJL154C, strain vps35, stronger effect = lower value",0.961
same,normalized growth,"locus YJL164C, strain tpk1, stronger effect = lower value",0.844 (active)
same,normalized growth,"locus YJL166W, strain qcr8, stronger effect = lower value",0.872 (active)
same,normalized growth,"locus YJL168C, strain set2, stronger effect = lower value",0.937
same,normalized growth,"locus YJL187C, strain SWE1 (second series), stronger effect = lower value",0.106 (active)
same,normalized growth,"locus YJL187C, strain SWE1, stronger effect = lower value",0.893 (active)
same,normalized growth,"locus YJR075W, strain HOC1, stronger effect = lower value",0.358 (active)
same,normalized growth,"locus YKL068W, stronger effect = lower value",1.08 [resistant] (active)
same,normalized growth,"locus YKL085W, strain MDH1 (second series), stronger effect = lower value",1.04
same,normalized growth,"locus YKL085W, strain MDH1, stronger effect = lower value",1.04
same,normalized growth,"locus YKL160W, strain elf1, stronger effect = lower value",0.901 (active)
same,normalized growth,"locus YKR001C, strain vps1, stronger effect = lower value",0.453 (active)
same,normalized growth,"locus YKR026C, strain gcn3, stronger effect = lower value",0.965
same,normalized growth,"locus YKR091W, strain srl3, stronger effect = lower value",0.99
same,normalized growth,"locus YLL001W, strain dnm1, stronger effect = lower value",0.917
same,normalized growth,"locus YLL026W, stronger effect = lower value",0.913 (active)
same,normalized growth,"locus YLL041C, strain sdh2, stronger effect = lower value",0.944
same,normalized growth,"locus YLR027C, strain aat2, stronger effect = lower value",0.897 (active)
same,normalized growth,"locus YLR039C, strain RIC1, stronger effect = lower value",0.179 (active)
same,normalized growth,"locus YLR058C, strain SHM2, stronger effect = lower value",0.126 (active)
same,normalized growth,"locus YLR102C, strain apc9, stronger effect = lower value",0.966
same,normalized growth,"locus YLR221C, strain rsa3, stronger effect = lower value",0.854 (active)
same,normalized growth,"locus YLR258W, strain gsy2, stronger effect = lower value",0.903 (active)
same,normalized growth,"locus YLR262C, strain YPT6 (second series), stronger effect = lower value",0.397 (active)
same,normalized growth,"locus YLR268W, strain sec22, stronger effect = lower value",0.285 (active)
same,normalized growth,"locus YLR320W, strain mms22, stronger effect = lower value",0.689 (active)
same,normalized growth,"locus YLR330W, strain CHS5, stronger effect = lower value",0.615 (active)
same,normalized growth,"locus YLR342W, strain FKS1 (second series), stronger effect = lower value",0.183 (active)
same,normalized growth,"locus YLR342W, strain FKS1, stronger effect = lower value",0.893 (active)
same,normalized growth,"locus YLR357W, strain rsc2, stronger effect = lower value",0.857
same,normalized growth,"locus YLR370C, strain arc18, stronger effect = lower value",0.903 (active)
same,normalized growth,"locus YLR371W, strain rom2, stronger effect = lower value",0.651 (active)
same,normalized growth,"locus YLR384C, strain iki3, stronger effect = lower value",0.944
same,normalized growth,"locus YLR418C, strain cdc73, stronger effect = lower value",0.26 (active)
same,normalized growth,"locus YML016C, strain PPZ1, stronger effect = lower value",0.0765 (active)
same,normalized growth,"locus YML032C, strain rad52, stronger effect = lower value",0.785 (active)
same,normalized growth,"locus YML120C, strain ndi1, stronger effect = lower value",0.208 (active)
same,normalized growth,"locus YML124C, strain tub3, stronger effect = lower value",0.742 (active)
same,normalized growth,"locus YMR058W, strain fet3, stronger effect = lower value",0.344 (active)
same,normalized growth,"locus YMR078C, strain ctf18, stronger effect = lower value",0.965
same,normalized growth,"locus YMR125W, strain sto1, stronger effect = lower value",1
same,normalized growth,"locus YMR129W, stronger effect = lower value",0.976
same,normalized growth,"locus YMR205C, strain PFK2, stronger effect = lower value",0.722 (active)
same,normalized growth,"locus YMR223W, strain ubp8, stronger effect = lower value",0.69 (active)
same,normalized growth,"locus YMR231W, strain pep5, stronger effect = lower value",0.463 (active)
same,normalized growth,"locus YMR263W, strain SAP30, stronger effect = lower value",0.481 (active)
same,normalized growth,"locus YMR307W, strain GAS1, stronger effect = lower value",0.34 (active)
same,normalized growth,"locus YNL067W, strain RPL9B, stronger effect = lower value",0.271 (active)
same,normalized growth,"locus YNL071W, strain lat1, stronger effect = lower value",0.87 (active)
same,normalized growth,"locus YNL209W, strain ssb2, stronger effect = lower value",0.722 (active)
same,normalized growth,"locus YNL233W, strain BNI4, stronger effect = lower value",0.419 (active)
same,normalized growth,"locus YNL248C, strain rpa49, stronger effect = lower value",0.912
same,normalized growth,"locus YNL250W, strain rad50, stronger effect = lower value",1.06
same,normalized growth,"locus YNL271C, strain bni1, stronger effect = lower value",0.97
same,normalized growth,"locus YNL298W, strain CLA4, stronger effect = lower value",0.982
same,normalized growth,"locus YNL307C, strain MCK1, stronger effect = lower value",0.799 (active)
same,normalized growth,"locus YNL322C, strain KRE1 (second series), stronger effect = lower value",0.959
same,normalized growth,"locus YNL322C, strain KRE1, stronger effect = lower value",0.105 (active)
same,normalized growth,"locus YNR049C, strain mso1, stronger effect = lower value",0.98
same,normalized growth,"locus YNR052C, strain pop2, stronger effect = lower value",0.328 (active)
same,normalized growth,"locus YOL012C, strain htz1",0.205
same,normalized growth,"locus YOL147C, strain pex11, stronger effect = lower value",0.65 (active)
same,normalized growth,"locus YOR001W, strain rrp6, stronger effect = lower value",0.892
same,normalized growth,"locus YOR061W, strain CKA2, stronger effect = lower value",0.255 (active)
same,normalized growth,"locus YOR069W, strain VPS5, stronger effect = lower value",0.176 (active)
same,normalized growth,"locus YOR070C, strain gyp1, stronger effect = lower value",0.902 (active)
same,normalized growth,"locus YOR080W, strain dia2, stronger effect = lower value",0.973
same,normalized growth,"locus YOR083W, strain WHI5, stronger effect = lower value",0.86 (active)
same,normalized growth,"locus YOR106W, strain vam3, stronger effect = lower value",0.592 (active)
same,normalized growth,"locus YOR136W, strain idh2, stronger effect = lower value",0.712 (active)
same,normalized growth,"locus YOR144C, strain elg1, stronger effect = lower value",0.788 (active)
same,normalized growth,"locus YOR184W, strain ser1, stronger effect = lower value",0.332 (active)
same,normalized growth,"locus YOR265W, strain rbl2, stronger effect = lower value",0.939
same,normalized growth,"locus YOR270C, strain vph1, stronger effect = lower value",0.369 (active)
same,normalized growth,"locus YOR290C, strain snf2, stronger effect = lower value",0.376 (active)
same,normalized growth,"locus YOR316C, strain cot1, stronger effect = lower value",0.881 (active)
same,normalized growth,"locus YPL051W, strain arl3, stronger effect = lower value",0.672 (active)
same,normalized growth,"locus YPL078C, strain atp4, stronger effect = lower value",0.466 (active)
same,normalized growth,"locus YPL106C, strain sse1, stronger effect = lower value",0.815 (active)
same,normalized growth,"locus YPL240C, strain hsp82, stronger effect = lower value",0.972
same,normalized growth,"locus YPR119W, strain clb2, stronger effect = lower value",0.984
same,normalized growth,"locus YPR141C, strain kar3, stronger effect = lower value",1.04
same,normalized growth,"locus YPR163C, strain tif3, stronger effect = lower value",0.764 (active)
same,normalized growth,"locus YPR167C, strain met16, stronger effect = lower value",0.81 (active)
same,normalized growth,"strain wtn01, stronger effect = lower value",0.337 (active)
